Measurements taken from PubChem BioAssay AID687001 (Broad Institute, 2013).
Entries with a potency or affinity are not part of this list. Active and inactive are the calls of the source.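 Rule for the calls: active = signal-lowering compounds whose fitted half-maximal concentration is at or below twice the top tested dose in every run; inconclusive = runs disagree, flat 30 to 70% inhibition, or poor curve fit; inactive = the rest.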

Target: Protein S100-A4 (Homo sapiens) (UniProt P26447)
Assay: S100A4-myosin IIA binding inhibitor potency, dose response, biochemical, fluorescence polarization, cherry-picked hits (AID 687001)
Settings: FP, S100A4/TAMRA-myosin IIA peptide binding; series mostly up to 11 µM

Chain of Protein S100-A4 (Homo sapiens) (P26447 whole entry, looked up): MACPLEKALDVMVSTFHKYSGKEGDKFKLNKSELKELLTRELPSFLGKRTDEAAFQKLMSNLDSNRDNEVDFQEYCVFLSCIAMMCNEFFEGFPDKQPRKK

| SMILES | outcome |
| --- | --- |
| CCN(C[C@H]1[C@H](c2ccccc2)[C@H](CO)N1C(C)=O)C(=O)c1ccccn1 | inactive |
| Cn1c(/C(C#N)=C(\O)c2cc(Cl)sc2Cl)nc2ccccc21 | inactive |
| O=C(COC(=O)Cc1ccc(Cl)c(Cl)c1)Nc1ccc2[nH]c(=O)[nH]c2c1 | inactive |
| Cc1ccc(S(C)(=O)=O)cc1C(=O)OCC(=O)N(Cc1ccccc1)Cc1ccccc1 | inactive |
| Clc1ccc(-c2nc(CSc3ccccn3)cs2)cc1 | inactive |
| Cc1ccc(C(=O)Nc2ccc(N3CCOCC3)cc2)cc1 | inactive |
| Cc1ccc(NC(=O)CCCCCN2C(=O)[C@@H]3Cc4ccccc4CN3C2=O)cc1 | inactive |
| C[C@@H]1CN([C@@H](C)CO)C(=O)c2cc(C#Cc3ccccc3)cnc2O[C@H]1CN(C)C(=O)c1ccccc1F | inactive |
| COc1ccc(S(=O)(=O)Nc2ccc3c(c2)C(=O)N([C@@H](C)CO)C[C@@H](C)[C@H](CN(C)C(=O)Nc2ccccc2)OCCCC[C@@H](C)O3)cc1 | inactive |
| O=C(Nc1ccc(F)cc1)N1CCCCN2[C@H](CO)[C@H](c3ccc(C#Cc4ccccn4)cc3)[C@H]2C1 | inactive |
| CCn1c(=S)sc2c(=O)n(CC(=O)Nc3ccc(C(C)=O)cc3)c(C)nc21 | inactive |
| COc1ccc(-c2ccc3c(c2)[C@@H]2[C@@H](CCN2C(=O)NC2CCCC2)[C@H](CO)N3C)cc1 | inactive |
| CC(OC(=O)CSCC(=O)Nc1ccc(Cl)cc1)C(=O)N(C)Cc1ccccc1 (centres undefined) | inactive |
| O=C(NCc1cc([N+](=O)[O-])ccc1O)c1cccnc1Sc1ccccc1 | inactive |
| COc1ccccc1NC(=S)NC(=O)Cc1ccccc1 | inactive |
| O=C(NCC[C@H]1CC[C@@H](NS(=O)(=O)c2ccccc2F)[C@H](CO)O1)c1ccc(F)cc1 | inactive |
| COC(=O)CCCC1=CC2=C(c3ccccc3)C(=O)C(C)(OC(=O)C3CCCC3)C(=O)C2=CN1Cc1ccc2c(c1)OCO2 (centres undefined) | inactive |
| CC(=O)Nc1ccc(S(=O)(=O)Nc2ccc3c(c2)OCO3)cc1 | inactive |
| CCOC(=O)N1CCN(Cc2nc3cc([N+](=O)[O-])ccc3n2C)CC1 | inactive |
| Cc1ccc(C(=O)N/C(=C/c2ccc(C(C)C)cc2)C(=O)NCCCN2CCOCC2)cc1 | inactive |
| O=C(C1CCCC1)N1C[C@@H]2[C@H](c3ccccc31)[C@@H](CO)N2C(=O)c1ccccc1F | inactive |
| O=C(COC(=O)C1CC1)NCCc1ccccc1 | inactive |
| C[C@H]1CN([C@@H](C)CO)C(=O)c2cc(C#CC3CCCCC3)cnc2O[C@H]1CN(C)Cc1cncnc1 | inactive |
| Cc1ccc(S(=O)(=O)Nc2ccc(O)c3ccccc23)c(C)c1 | inactive |
